Measured values taken from PubChem BioAssay.
Calls of active or inactive are those of the source. Unless noted, no rule for the calls is given here.

Legend:
[1] = HepG2 liver cancer cell viability effects, profiling panel, resazurin fluorescence, 24 h, PK04 Diversity Set (AID 1172); conditions: higher = more signal
[2] = basal S. cerevisiae growth modulation, no modifier, primary screen, OD600, strain BY4716, 24 h, basal condition (AID 1173); conditions: OD600, 24 h, higher = more signal, called active from +8 up or from −8 down
[3] = MM1S myeloma cell viability, profiling panel, resazurin fluorescence, basal, 24 h, PK04 Diversity Set (AID 1174); conditions: higher = more signal, called active from +8 up or from −8 down;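 also: MM1S multiple myeloma cell line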
[4] = target: Dihydroorotate dehydrogenase (quinone), mitochondrial (Plasmodium falciparum (isolate 3D7)) (UniProt Q08210); test: PfDHODH enzyme inhibitors, primary screen, biochemical, C-terminal His tag, absorbance 600 nm (AID 1175); conditions: DCIP absorbance 600 nm, higher = more signal, called active from +8 up or from −8 down;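 also: recombinant parasite enzyme with a five histidine tag at its C terminus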
Dihydroorotate dehydrogenase (quinone), mitochondrial (Plasmodium falciparum (isolate 3D7)), sequence (Q08210 whole entry, looked up): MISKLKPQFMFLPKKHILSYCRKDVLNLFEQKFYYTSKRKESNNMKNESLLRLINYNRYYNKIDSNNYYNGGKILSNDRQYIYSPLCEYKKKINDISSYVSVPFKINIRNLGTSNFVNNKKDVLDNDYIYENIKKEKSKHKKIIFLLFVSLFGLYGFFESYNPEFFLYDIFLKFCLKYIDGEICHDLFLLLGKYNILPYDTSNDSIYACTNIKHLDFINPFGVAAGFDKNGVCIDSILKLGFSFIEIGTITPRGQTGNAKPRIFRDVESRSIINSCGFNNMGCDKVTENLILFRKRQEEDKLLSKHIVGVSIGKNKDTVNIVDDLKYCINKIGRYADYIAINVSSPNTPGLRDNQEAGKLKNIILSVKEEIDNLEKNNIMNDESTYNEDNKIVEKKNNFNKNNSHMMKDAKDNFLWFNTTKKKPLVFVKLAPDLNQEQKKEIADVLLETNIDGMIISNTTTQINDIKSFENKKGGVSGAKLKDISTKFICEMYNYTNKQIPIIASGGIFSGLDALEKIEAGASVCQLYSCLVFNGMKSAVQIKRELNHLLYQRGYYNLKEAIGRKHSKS

[5] = P. aeruginosa biofilm formation inhibitors, primary screen, strain PAO1, LB-PBS medium, absorbance 600 nm (AID 1176); conditions: P. aeruginosa PAO1 growth/biofilm, A600, 12 h; higher = more signal
[6] = S. cerevisiae RM11-1a growth modifiers, primary screen, strain RM11-1a, OD600, basal, 24 h (AID 1177); conditions: OD600, 24 h, higher = more signal, called active from +8 up or from −8 down;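 also: cultures grown under basal conditions with no added stressor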
[7] = E. coli acrAB mutant growth effects, primary screen, E. coli filamentation inducers, strain DRC39, OD650, 24 h (AID 1178); conditions: higher = more signal, called active from +8 up or from −8 down;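 also: growth measured as culture turbidity by optical density at 650 nm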
[8] = E. coli acrAB mutant growth effects, primary screen, E. coli filamentation inducers, strain DRC39, OD650, 48 h (AID 1179);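 also: screen aims at cell division blockers that make cells filament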; conditions: E. coli DRC39 delta-acrAB growth, higher = more signal, called active from +8 up or from −8 down
[9] = RPMI8226 myeloma cell viability, profiling panel, resazurin fluorescence, basal, 24 h, PK04 Diversity Set (AID 1180); conditions: higher = more signal;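 also: RPMI8826 multiple myeloma cell line at 5000 cells per well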
[10] = target: E3 ubiquitin-protein ligase XIAP (Homo sapiens) (UniProt P98170); test: XIAP binders, primary screen, biophysical, small-molecule microarray, fluorescence 635 nm (AID 1181); conditions: small-molecule microarray binding, higher = more signal;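 also: score merges 667 nm emission and signal to noise over triplicate slides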
E3 ubiquitin-protein ligase XIAP (Homo sapiens), sequence (P98170 whole entry, looked up): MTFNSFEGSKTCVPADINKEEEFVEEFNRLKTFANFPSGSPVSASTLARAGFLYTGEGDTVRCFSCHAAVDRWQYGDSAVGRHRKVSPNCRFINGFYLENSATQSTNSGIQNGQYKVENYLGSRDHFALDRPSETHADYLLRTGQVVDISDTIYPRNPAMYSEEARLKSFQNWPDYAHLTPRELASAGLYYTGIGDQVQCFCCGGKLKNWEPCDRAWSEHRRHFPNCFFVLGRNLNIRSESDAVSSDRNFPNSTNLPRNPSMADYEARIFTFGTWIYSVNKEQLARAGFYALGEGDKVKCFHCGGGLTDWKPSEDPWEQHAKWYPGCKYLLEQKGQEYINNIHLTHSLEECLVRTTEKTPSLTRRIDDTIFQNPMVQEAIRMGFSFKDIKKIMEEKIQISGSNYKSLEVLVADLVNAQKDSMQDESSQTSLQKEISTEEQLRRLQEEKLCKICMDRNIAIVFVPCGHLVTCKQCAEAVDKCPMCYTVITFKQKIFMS

[11] = system: XIP peptide (Xip251-270) binding; test: small-molecule binders of XIP peptide, primary screen, biochemical, small-molecule microarray, fluorescence 635/667 nm, 0.1 µg/mL protein (AID 1182); conditions: fluorescent protein binding, 635 nm, higher = more signal, called active from +8 up or from −8 down
XIP peptide (Xip251-270) = test: small-molecule binders of XIP peptide, primary screen, biochemical, small-molecule microarray, fluorescence 635/667 nm, 0.5 µg/mL protein (AID 1183); conditions: small-molecule microarray binding, fluorescence 635 nm; higher = more signal
[12] = Plasmodium falciparum growth inhibition, primary screen, strain 3D7, DAPI fluorescence, 100 nL (AID 1184);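 also: parasites grown inside human red blood cells in medium with human serum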; conditions: P. falciparum 3D7 growth, 3 d, higher = more signal
[13] = target: Homeobox protein Hox-A13 (Mus musculus) (UniProt Q62424); test: inhibitors of HoxA13-DNA binding, primary screen, biochemical, fluorescence polarization, labeled oligonucleotide (AID 1185); conditions: 15 min, higher = more signal, called active from +8 up or from −8 down
Homeobox protein Hox-A13 (Mus musculus), sequence (Q62424 whole entry, looked up): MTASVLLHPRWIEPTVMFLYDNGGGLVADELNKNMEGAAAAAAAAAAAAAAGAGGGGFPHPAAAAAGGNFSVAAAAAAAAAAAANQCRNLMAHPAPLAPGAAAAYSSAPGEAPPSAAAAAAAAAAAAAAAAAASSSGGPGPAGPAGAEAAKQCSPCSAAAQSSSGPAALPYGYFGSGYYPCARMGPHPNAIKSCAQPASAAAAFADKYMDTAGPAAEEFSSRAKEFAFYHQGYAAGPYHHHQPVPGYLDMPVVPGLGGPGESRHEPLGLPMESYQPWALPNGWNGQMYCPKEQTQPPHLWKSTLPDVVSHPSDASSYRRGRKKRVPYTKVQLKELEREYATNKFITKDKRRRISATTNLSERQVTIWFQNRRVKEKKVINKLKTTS

[14] = inhibitors of hydroxyurea-induced Chk1 phosphorylation, primary screen, imaging, HeLa, phospho-Chk1 antibody, percent positive cells (AID 1186); conditions: hydroxyurea-induced phospho-Chk1 immunofluorescence imaging, higher = more signal
[15] = inhibitors of hydroxyurea-induced Chk1 phosphorylation, primary screen, imaging, HeLa, phospho-Chk1 nuclear intensity (AID 1187); conditions: hydroxyurea-induced phospho-Chk1 immunofluorescence imaging, higher = more signal

| SMILES | z-score [1] | z-score [2] | z-score [3] | composite z-score [4] | z-score [5] | z-score [6] | z-score [7] | z-score [8] | z-score [9] | composite z-score [10] | composite z-score [11] | composite z-score (XIP peptide (Xip251-270)) | z-score [12] | z-score [13] | z-score [14] | z-score [15] |
| --- | --- | --- | --- | --- | --- | --- | --- | --- | --- | --- | --- | --- | --- | --- | --- | --- |
| O=C1C=C(c2ccccc2)C(=O)c2ccc([C@H]3Oc4ccccc4S(=O)(=O)N4CCC[C@@H]34)cc21 | -0.337 | -18.1 (active) | -8.07 (active) | -5.82 (inactive) | 0.649 (inactive) | -0.801 (inactive) | 1.81 (inactive) | 0.587 (inactive) | -5.86 | -0.31 | -0.668 (inactive) | 0.468 | -3.17 | -3.05 (inactive) | 0.808 (inactive) | 0.885 (inactive) |
| CC(CO)N1C(=O)[C@@H]2[C@H]3C(=O)OCC=C[C@H]3OC23C=CCN(Cc2ccccc2)C(=O)[C@@H]13 (some centres undefined) | 1.44 | -0.319 (inactive) | 1.01 (inactive) | -1.07 (inactive) | 0.745 (inactive) | -1.21 (inactive) | 0.518 (inactive) | 0.075 (inactive) | 1.28 | 0.184 | -0.542 (inactive) | 0.189 | -0.379 | -2.5 (inactive) | -0.539 (inactive) | -0.113 (inactive) |
| CCCCN1CC=CC23O[C@@H]4/C=C\CCC(C)OC(=O)C4[C@H]2C(=O)N(C(CO)C(C)C)[C@@H]3C1=O (some centres undefined) | 0.229 | 0.844 (inactive) | 0.382 (inactive) | -1.29 (inactive) | 0.991 (inactive) | 0.164 (inactive) | 0.375 (inactive) | 0.156 (inactive) | -0.0048 | 0.48 | 0.743 (inactive) | 0.844 | -0.36 | -5.09 (inactive) | -0.428 (inactive) | -0.543 (inactive) |
| COc1ccccc1CN1C(=O)c2ccccc2[C@](Cc2ccccc2I)(C(=O)NCC(F)(F)F)[C@@H]1c1ccc(CO)cc1 | -0.569 | -1.28 (inactive) | -0.142 (inactive) | -0.673 (inactive) | 0.457 (inactive) | 0.648 (inactive) | -0.496 (inactive) | -0.613 (inactive) | 0.17 | 0.0264 | 0.931 (inactive) | 0.909 | -1.49 | -4.98 (inactive) | -0.0993 (inactive) | -0.0597 (inactive) |
| CC(c1ccccc1)C(O)C1C=CC2C(=O)N(c3ccccc3)C(=O)C2N1Nc1ccc([N+](=O)[O-])cc1 (centres undefined) | 0.796 | 0.326 (inactive) | 0.831 (inactive) | 0.101 (inactive) | 0.449 (inactive) | 0.399 (inactive) | -0.821 (inactive) | 0.434 (inactive) | 0.538 | -0.334 | 0.725 (inactive) | 0.837 | -0.917 | -3.22 (inactive) | 0.433 (inactive) | 0.104 (inactive) |
| CC(C)N1C(=O)C[C@@](C(=O)NCCCN(C)C)(c2ccc([N+](=O)[O-])cc2)[C@H]1c1ccc(CO)cc1 | 0.0314 | -0.67 (inactive) | -1.21 (inactive) | 0.352 (inactive) | 0.745 (inactive) | -0.379 (inactive) | -0.328 (inactive) | -1.02 (inactive) | -0.198 | -0.267 | -0.324 (inactive) | 0.51 | 0.0784 | -2.62 (inactive) | 0.414 (inactive) | 0.273 (inactive) |
| COc1ccc([Si](C)(C)[C@@H]2[C@@H](CC(=O)N(CCO)Cc3ccccc3)O[C@]3(C(=O)N(c4ccccc4)c4ccccc43)[C@H]2C)cc1 | -2.66 | -1.74 (inactive) | -5.11 (inactive) | 0.818 (inactive) | 1.26 (inactive) | 0.525 (inactive) | 1.21 (inactive) | 1.1 (inactive) | -5.53 | -0.112 | 0.153 (inactive) | 0.38 | -2.54 | -5.59 (inactive) | -1.11 (inactive) | -0.327 (inactive) |
| CCCCCCc1nc(-c2cc(C)c(OC)c(C)c2)c(C)c2c1[Si](C(C)C)(C(C)C)OC2 | -0.52 | -0.214 (inactive) | 0.899 (inactive) | -2.86 (inactive) | 0.374 (inactive) | -0.199 (inactive) | 0.326 (inactive) | -0.461 (inactive) | 0.736 | -0.0994 | -0.31 (inactive) | -0.306 | -2.23 | -0.241 (inactive) | 0.0933 (inactive) | 0.149 (inactive) |
| CC1CC/C=C\[C@H]2OC34C=CCN(c5ccc(Cl)cc5)C(=O)[C@H]3N(CCCCCO)C(=O)[C@]4(C)C2C(=O)O1 (some centres undefined) | -0.773 | 0.0314 (inactive) | 0.421 (inactive) | 1.22 (inactive) | -0.801 (inactive) | 0.0329 (inactive) | -0.113 (inactive) | 0.227 (inactive) | 0.0738 | 0.102 | -0.546 (inactive) | -0.613 | -0.396 | -4.96 (inactive) | 1 (inactive) | 0.917 (inactive) |
